For 40 molecules, activity change, negative = inhibition and Potency results are on record in PubChem BioAssay (Tox21).

Inconclusive results are not listed. Entries that show only a call come without a potency. A number with no mark means an inactive call. Activity calls are given as the source filed them. Calls follow the shape of the dose curve; as a rule, active = well fitted inhibition curve with a large enough effect in the signal ratio in the repeat runs (not every such curve was filed as active); inconclusive = weak or mixed curves; inactive = flat fitted curve, though single readings scatter; the % refers to the signal ratio.

Progesterone receptor (Homo sapiens), sequence (P06401 whole entry, looked up): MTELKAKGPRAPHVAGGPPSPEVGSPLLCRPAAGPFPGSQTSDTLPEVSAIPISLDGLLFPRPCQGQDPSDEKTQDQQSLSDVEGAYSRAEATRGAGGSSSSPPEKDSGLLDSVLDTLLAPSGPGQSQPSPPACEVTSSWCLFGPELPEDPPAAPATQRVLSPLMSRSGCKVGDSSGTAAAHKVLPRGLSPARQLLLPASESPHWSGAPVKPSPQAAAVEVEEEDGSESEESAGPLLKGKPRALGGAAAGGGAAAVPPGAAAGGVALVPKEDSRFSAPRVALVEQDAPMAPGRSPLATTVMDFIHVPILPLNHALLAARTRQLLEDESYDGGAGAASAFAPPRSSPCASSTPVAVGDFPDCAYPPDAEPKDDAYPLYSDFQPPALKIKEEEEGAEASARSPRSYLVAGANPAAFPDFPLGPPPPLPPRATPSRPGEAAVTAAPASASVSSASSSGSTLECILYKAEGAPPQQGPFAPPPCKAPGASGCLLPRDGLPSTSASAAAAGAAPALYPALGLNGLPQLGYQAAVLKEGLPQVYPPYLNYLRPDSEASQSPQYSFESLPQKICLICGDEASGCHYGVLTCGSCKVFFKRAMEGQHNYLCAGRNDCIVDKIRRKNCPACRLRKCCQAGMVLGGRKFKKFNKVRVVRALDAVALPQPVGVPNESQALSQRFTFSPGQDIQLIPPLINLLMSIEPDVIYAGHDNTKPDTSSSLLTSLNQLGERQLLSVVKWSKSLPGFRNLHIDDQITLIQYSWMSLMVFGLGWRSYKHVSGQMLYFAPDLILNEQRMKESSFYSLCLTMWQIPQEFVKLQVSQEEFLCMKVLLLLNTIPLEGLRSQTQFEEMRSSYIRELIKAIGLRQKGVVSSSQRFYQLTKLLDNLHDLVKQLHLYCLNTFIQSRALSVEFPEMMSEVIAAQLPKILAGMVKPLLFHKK

For the assay, the target named is Progesterone receptor (Homo sapiens) (UniProt P06401). The assay is described as follows: qHTS assay to identify small molecule antagonists of the progesterone receptor (PR) signaling pathway (AID 1346795). The note with it: PR-UAS-bla HEK293T, beta-lactamase FRET ratio, 16 h; series mostly up to 92.4 µM. An excerpt:
National Center for Advancing Translational Sciences [NCATS]
NIH Chemical Genomics Center [NCGC]
U.S. Environmental Protection Agency [EPA]
National Institutes of Environmental Health Sciences [NIEHS]
National Toxicology Program [NTP]
U.S. Food and Drug Administration [FDA]
Progesterone receptor (PR), a nuclear hormone receptor, plays an important role in development, metabolic homeostasis and reproduction. […] Endocrine disrupting chemicals (EDCs) and their interactions with steroid hormone receptors like PR causes disruption of normal endocrine function. To identify the compounds that inhibit PR signaling, a PR-UAS-bla GripTite cell line i.e. PR-UAS-bla HEK293T (Invitrogen, Carlsbad, CA, USA) containing a beta-lactamase reporter gene under the control of an Upstream Activator Sequence (UAS) was used to screen Tox21 10K compound library.
Tox21 Assay Protocol Summary:
PR-UAS-bla HEK293T cells were dispensed at 3,000 cells/4 uL of assay medium containing 2% charcoal stripped FBS per well into black wall/clear-bottom 1536-well plates using a Multidrop Combi (ThermoFisher Scientific, Waltham, MA) dispenser. After the assay plates were incubated at a 37C and 5% CO2 for 6 hr, 23 nL of compounds dissolved in DMSO, positive controls or DMSO only was transferred to the assay plate by a Pintool station (Kalypsys, San Diego, CA), followed by addition of 1 uL (1nM as final concentration) of Promegestone (R5020) in assay medium using a BioRAPTR FRD (Flying Reagent Dispenser, Aurora Discovery, San Diego, CA). The plates were incubated at 37C and 5% CO2 for 16 hr. Then 1 uL of LiveBLAzer B/G FRET substrate was added using a FRD. After the plates were incubated at room temperature for 2 hours, fluorescence intensity was measured by an Envision plate reader (PerkinElmer, Shelton, CT).
In general terms: Quantitative high-throughput screening tests each substance at several concentrations.
As for `CCCCN1C=CN(C)C1`, the activity change, negative = inhibition was 3.82% [at 18.9 µM].

Take `CCCCN(CCC(=O)OCC)C(C)=O`: the Potency result is “inactive”.

Take `CC(N)C12CC3CC(CC(C3)C1)C2` (stereo not given): the Potency entry was “inactive”.

With `Cc1ncc(COP(=O)(O)O)c(C=O)c1O`, the Potency result was “inactive”.

For the molecule `CCOC(=O)C(=O)CCCCCCl`, the Potency entry was “inactive”.

Regarding `COc1cc(C(=O)OC(COCCC(C)C)CN2CCOCC2)cc(OC)c1OC` (stereo not given), the Potency entry is “inactive”.

As for `Cc1cccc(C)c1NC(=O)CC12CCCN1CCC2`, the Potency result was “inactive”.

Turning to `NC(=O)N1c2ccccc2CC(=O)c2ccccc21`, the Potency result is “inactive”.

For the molecule `CCC(=O)OCc1ccccc1`, the Potency entry is “inactive”.

Turning to `OCCCCCO`, the Potency result is “inactive”.

Regarding `CCCCCCCCCC[N+](C)(C)[O-]`, the Potency result was “inactive”.

Turning to `CCCCCC(=O)OCCc1ccccc1`, the Potency entry was “inactive”.

Take `CC(C)=CCC/C(C)=C/C#N`: the Potency entry is “inactive”.

Consider `NC(=O)N[C@@H](CCC(=O)O)C(=O)O`, for which the Potency result was “inactive”.

For `N[C@H](C(=O)O)[C@@H](O)c1ccc(O)c(O)c1`, the Potency entry is “inactive”.

For the molecule `CN(C)CCCCCCN(C)C`, the Potency result is “inactive”.

In the case of `CC(C)(N)C#N`, the Potency result is “inactive”.

With `CCCC(=O)O[C@]1(C(=O)CC)CC[C@H]2[C@@H]3CCC4=CC(=O)CC[C@]4(C)[C@H]3[C@@H](O)C[C@@]21C`, the Potency result was “inactive”.

For `NS(=O)(=O)Cc1noc2ccccc12`, the Potency entry was “inactive”.

Take `CCN[C@H]1C[C@H](C)S(=O)(=O)c2sc(S(N)(=O)=O)cc21`: the Potency entry was “inactive”.

For the molecule `O=C(CO)[C@@H](O)[C@H](O)[C@@H](O)CO`, the Potency entry was “inactive”.

Take `COCCOC[C@H](CC1(C(=O)NC2CCC(C(=O)O)CC2)CCCC1)C(=O)Oc1ccc2c(c1)CCC2` (stereo not given in full): the Potency entry was “inactive”.

With `NCCCC[C@H](N[C@@H](CCc1ccccc1)C(=O)O)C(=O)N1CCC[C@H]1C(=O)O`, the Potency result was “inactive”.

For `CCCCCCCCCCOc1cc2c(=O)c(C(=O)OCC)c[nH]c2cc1OCC`, the activity change, negative = inhibition was -0.779% [at 8.39 µM].

In the case of `CC(C)COC(=O)c1ccc(N)cc1`, the Potency result is “inactive”.

As for `COc1ccccc1OCC1CNC(=O)O1` (stereo not given), the Potency entry was “inactive”.

Turning to `C=COC(=O)C(C)(CC)CCC(C)C` (stereo not given), the Potency result is “inactive”.

On to `O=C(O)CNC(=O)c1ccc(CO)o1`, for which the Potency entry is “inactive”.

With `CN1CCC(=C2c3ccccc3CCc3cccnc32)CC1`, the Potency entry was “inactive”.

Take `CC(=O)C1CCCCC1=O` (stereo not given): the Potency result was “inactive”.

Regarding `CO[C@@]1(NC(=O)CSC[C@@H](N)C(=O)O)C(=O)N2C(C(=O)O)=C(CSc3nnnn3C)CS[C@@H]21`, the Potency entry was “inactive”.

Consider `COc1c(N2CCNC(C)C2)c(F)cc2c(=O)c(C(=O)O)cn(C3CC3)c12` (stereo not given), for which the Potency result was “inactive”.

For the molecule `CC(C)(C)c1ccc(-c2ccc(C(C)(C)C)cc2)cc1`, the Potency result is “inactive”.

On to `O=C(O)CCSCCC(=O)O`, for which the Potency entry is “inactive”.

As for `C=C(C)C(=O)OCC1CCCO1` (stereo not given), the Potency entry is “inactive”.

Turning to `CCCCCCC1CCC(=O)O1` (stereo not given), the Potency entry was “inactive”.

For the molecule `CCCCCC(C)N` (stereo not given), the Potency result was “inactive”.

For `Nc1ccn([C@@H]2O[C@H](CO)[C@@H](O)C2O)c(=O)n1` (stereo not given in full), the Potency result was “inactive”.

Take `Cc1onc(-c2c(Cl)cccc2Cl)c1C(=O)Cl`: the Potency entry was “inactive”.

In the case of `CC(C)(C#N)Nc1nc(Cl)nc(NC2CC2)n1`, the Potency result was “inactive”.
